{"source": "PubChem BioAssay AID1347043", "about": "(National Center for Advancing Translational Sciences (NCATS), 2019)", "note": "The campaign covered roughly 76,000 compounds. About 1,900 (2.5%) were called active. About 5% were inconclusive and are not listed. The sample holds actives, similar compounds and a random draw of the others, so the mix is not that of the screen. A number with no mark means an inactive call. Calls follow the shape of the dose curve; as a rule, active = well fitted inhibition curve with a large enough effect; inconclusive = small, poorly fitted or top-dose-only effect; inactive = flat fitted curve, though single readings scatter. % is scaled to controls: 0 for no effect and ±100 for the full control effect; potency is read from the fitted curve at half-maximal effect."}
{"molecular_target": "Luciferin 4-monooxygenase (Photinus pyralis) (UniProt P08659)", "sequence (P08659 whole entry, looked up)": "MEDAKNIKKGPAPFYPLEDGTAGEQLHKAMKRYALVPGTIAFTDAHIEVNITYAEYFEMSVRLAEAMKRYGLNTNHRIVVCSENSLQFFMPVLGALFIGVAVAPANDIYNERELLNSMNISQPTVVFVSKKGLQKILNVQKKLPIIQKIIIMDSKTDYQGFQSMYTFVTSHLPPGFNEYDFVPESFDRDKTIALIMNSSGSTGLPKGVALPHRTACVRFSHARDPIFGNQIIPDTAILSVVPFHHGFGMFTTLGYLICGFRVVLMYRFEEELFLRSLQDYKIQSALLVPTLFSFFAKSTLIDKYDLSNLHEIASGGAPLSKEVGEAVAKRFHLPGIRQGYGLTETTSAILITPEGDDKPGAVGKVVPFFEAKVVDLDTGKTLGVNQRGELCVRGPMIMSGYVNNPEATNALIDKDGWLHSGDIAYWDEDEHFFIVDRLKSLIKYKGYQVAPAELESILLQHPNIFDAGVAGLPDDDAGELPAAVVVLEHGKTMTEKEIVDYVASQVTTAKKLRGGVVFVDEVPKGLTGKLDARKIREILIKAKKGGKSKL", "assay": "Firefly luciferase inhibition profiling of diverse chemical library using quantitative high-throughput screening; also: nearly all actives have a fitted effect of over 65% in size", "conditions": "purified P. pyralis luciferase, luminescence, biochemical; series mostly up to 115 µM; activity change, negative = inhibition: at the top concentration", "how_it_was_run": "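Inhibitors were tested against purified firefly luciferase in a biochemical, low-substrate format (both substrates at 10uM) and luminescence measured with a CCD imager.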"}
{"smiles": "Cc1ccc(C(=O)N2CC(N(Cc3cccnc3)CC(C)C)C2)s1", "activity change, negative = inhibition": "-2.49%"}
{"smiles": "Cc1ccc(C(=O)N[C@H]2CO[C@H]3[C@@H]2OC[C@@H]3n2nnnc2Oc2ccc(-n3ccnc3)cc2)cc1", "activity change, negative = inhibition": "11.5%"}
{"smiles": "Oc1ccc(-c2ccc(-c3nc(CCc4ccccc4)no3)cn2)cc1", "activity change, negative = inhibition": "-3.85%"}
{"smiles": "O=C(Nc1ccccc1)N1CCC2(CC1)CC(Cc1ccccc1)=NO2", "activity change, negative = inhibition": "-3.26%"}
{"smiles": "CCCCc1nc2cc(C(=O)N3CCCC3c3cc(C(C)C)on3)ccc2o1", "note": "(stereo not given)", "activity change, negative = inhibition": "0%"}
{"smiles": "COc1ccc(C2Cn3nnc(C(=O)N4CCN(C(=O)c5cccc(Cl)c5)CC4)c3CO2)cc1", "note": "(stereo not given)", "activity change, negative = inhibition": "-2.01%"}
{"smiles": "CC(=O)N1CCC(C(=O)NCC2CCN(c3cc(-c4ccc(C)cc4)[nH]n3)CC2)CC1", "activity change, negative = inhibition": "-16.5%"}
{"smiles": "CCOc1ccccc1-c1noc(-c2nnn3c2COC(c2ccc(Cl)cc2)C3)n1", "note": "(stereo not given)", "activity change, negative = inhibition": "-3.59%"}
{"smiles": "CSc1ccc(CNC(=O)c2cc3c(N4CCCC4)nc(C)cn3n2)cc1", "activity change, negative = inhibition": "-11.2%"}
{"smiles": "CC(C)NC(=O)N1CCC[C@@H](O)[C@H](NC(=O)c2ccc(OCC(N)=O)cc2)C1", "activity change, negative = inhibition": "0.824% [at 172 µM]"}
{"smiles": "COc1ccc(C2Cn3cnc(C(=O)N4CCC(C(=O)NC5CCCC5)CC4)c3CO2)cc1", "note": "(stereo not given)", "activity change, negative = inhibition": "-18.2%"}
{"smiles": "O=C(Nc1cccc(Br)c1)C1CC(=O)N(c2n[nH]c3cccc(F)c23)C1", "note": "(stereo not given)", "activity change, negative = inhibition": "-2.06%"}
{"smiles": "COCCCN(CCC(=O)N1CCC(C)CC1)C(=O)c1cc(C)oc1C", "activity change, negative = inhibition": "-5.89%"}
{"smiles": "CCOc1cccc(CNC(=O)c2cc3n(n2)CC(c2ccc(Cl)cc2)OC3)c1", "note": "(stereo not given)", "activity change, negative = inhibition": "-7.87%"}
{"smiles": "C[S+](=O)([O-])CCn1ncc2cc(OCc3cccc(-c4ccccc4)c3)ccc21", "Potency": "14.1 µM (active)"}
{"smiles": "COc1ccc(C2Cn3cnc(C(=O)N4CCC(C(=O)NCc5cccc(F)c5)CC4)c3CO2)cc1", "note": "(stereo not given)", "activity change, negative = inhibition": "-5.68%"}
{"smiles": "CC(C)CCN1CCC2(CC1)C(=O)NCN2Cc1ccc(Cl)cc1", "activity change, negative = inhibition": "-1.9%"}
{"smiles": "O=[S+]([O-])(Nc1ccccc1)c1ccc2c(c1)OCCN(CC1CC1)C2", "activity change, negative = inhibition": "-6.01% [at 172 µM]"}
{"smiles": "COc1cccc(CC(=O)N2CCCn3nc(C)c(-c4ccccc4OCc4ccccc4)c32)c1", "activity change, negative = inhibition": "0.241%"}
{"smiles": "COc1ccc(C2Cn3cnc(C(=O)N4CCC(C(=O)Nc5cc(C)cc(C)c5)CC4)c3CO2)cc1", "note": "(stereo not given)", "activity change, negative = inhibition": "-24%"}
{"smiles": "CN(C)CCN(C)c1ccc(-c2nc(-c3ccccc3F)no2)cn1", "Potency": "15.8 µM (active)"}
{"smiles": "COc1ccc(CN2CCC3(CC2)CC(=O)c2ccc(Cl)cc2O3)cc1", "activity change, negative = inhibition": "-10.1%"}
{"smiles": "CCC(CC)C(=O)N1CCC(N2CCCC(C(=O)NCc3ccccc3)C2)CC1", "note": "(stereo not given)", "activity change, negative = inhibition": "5.16%"}
{"smiles": "Cc1cc(NC(=O)c2ccc3c(c2)N(C)C2CCCCCN2C3=O)ccc1F", "note": "(stereo not given)", "Potency": "17.8 µM (active)"}
{"smiles": "O=C(Nc1ccc(Cl)cc1)C1CCN(C(=O)c2ncn3c2COC(c2ccc(F)cc2)C3)CC1", "note": "(stereo not given)", "Potency": "22.4 µM (active)"}
{"smiles": "CC(C)Oc1ccc(CNC(=O)C2Cn3cccc3C(=O)N2Cc2cccnc2)cc1", "note": "(stereo not given)", "activity change, negative = inhibition": "-0.877%"}
{"smiles": "Cc1ccc(CN2CC[C@@](C)(O)[C@H](N3CCCC3)C2)s1", "activity change, negative = inhibition": "15.5%"}
{"smiles": "COc1ccccc1CN1CCN(C(=O)CCC[C@H]2NC[C@@H]3C[C@H]2CN(Cc2ccccc2)C3)CC1", "activity change, negative = inhibition": "-21%"}
{"smiles": "O=C(Nc1cccc(F)c1)c1cc2n(n1)CC(c1ccc(Cl)cc1)OC2", "note": "(stereo not given)", "activity change, negative = inhibition": "-12.7%"}
{"smiles": "CN(CCc1cn[nH]c1)c1ccc(-c2nc(-c3ccccc3F)no2)cn1", "Potency": "0.631 µM (active)"}
{"smiles": "CNC(=O)[C@@H]1CN(C(=O)Cc2c[nH]c3ccccc23)C[C@H]1COC", "activity change, negative = inhibition": "-1.71%"}
{"smiles": "COc1ccc(-c2nc3ccncc3[nH]2)cc1", "Potency": "31.6 µM (active)"}
{"smiles": "Cc1nn(-c2ccc(C(C)(C)C)cc2)c(C)c1[C@@H]1C=C[C@@H](NC(=O)c2ccco2)C1", "Potency": "14.1 µM (active)"}
{"smiles": "COc1ccc2[nH]c(C[C@@H]3C[C@@H](C(C)C)[C@H](CNC4CCN(C)CC4)C=C3C)nc2n1", "activity change, negative = inhibition": "-4.88% [at 172 µM]"}
{"smiles": "CCCN1C(=O)Cc2cc(C(=O)NC3CC3)ccc21", "activity change, negative = inhibition": "-3.75%"}
